Screen size: about 5,500 compounds; about 2,000 (36%) were called active. Another 18% or so got no clear call; they are omitted. Rule as the data show it: active = normalized growth mostly below about 0.91 (no sharp cut-off); inconclusive = no clear call, values can overlap the other calls; inactive = mostly above about 0.92. The list shows a part of the results.
Assay: chemical genetic growth profiling, strain panel (AID 1159580);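 also: tested at 20 µM; growth read once vehicle control cultures reached saturation at 30 °C; 1 = growth at the plate median or of vehicle wells; lower values mean less growth of the strain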
Settings: S. cerevisiae deletion strains, growth OD
[1] = locus YHR030C, strain SLT2, stronger effect = lower value
[2] = locus YHR079C, strain IRE1, stronger effect = lower value
[3] = locus YJL095W, strain BCK1, stronger effect = lower value
[4] = locus YJR066W, strain TOR1, stronger effect = lower value
[5] = locus YLR113W, strain HOG1, stronger effect = lower value
[6] = locus YNL183C, strain NPR1, stronger effect = lower value
[7] = locus YOR231W, strain MKK1, stronger effect = lower value
[8] = locus YPL256C, strain CLN2, stronger effect = lower value

Measured: normalized growth

O=C(CCCN1CCC(O)(c2ccc(Br)cc2)CC1)c1ccc(F)cc1
inactive: [1] 0.959 | [2] 0.976 | [3] 0.962 | [4] 0.937 | [5] 1.02 | [6] 0.902 | [7] 0.981 | [8] 1.02

O=C(CCCN1CCN(c2ccccn2)CC1)c1ccc(F)cc1
active: locus YAL021C, strain ccr4, stronger effect = lower value 0.848 | locus YAL026C, strain drs2, stronger effect = lower value 0.0899 | locus YBR231C, strain swc5, stronger effect = lower value 0.855 | locus YBR279W, strain paf1, stronger effect = lower value 0.93 | locus YDR069C, strain doa4, stronger effect = lower value 0.858 | locus YDR195W, strain ref2 1.23 [resistant] | locus YDR392W, strain spt3, stronger effect = lower value 0.606 | locus YER155C, strain BEM2 (second series), stronger effect = lower value 0.436 | locus YFR010W, strain ubp6, stronger effect = lower value 0.868 | locus YHR013C, strain ard1, stronger effect = lower value 0.746 | locus YHR142W, strain chs7, stronger effect = lower value 0.87 | locus YJL129C, strain trk1, stronger effect = lower value 0.811 | locus YKL160W, strain elf1, stronger effect = lower value 0.9 | locus YLR262C, strain YPT6 (second series), stronger effect = lower value 0.821 | locus YLR320W, strain mms22, stronger effect = lower value 0.57 | locus YNL071W, strain lat1, stronger effect = lower value 0.781 | locus YNL248C, strain rpa49, stronger effect = lower value 0.876 | locus YOR001W, strain rrp6, stronger effect = lower value 0.789 | locus YOR070C, strain gyp1, stronger effect = lower value 0.392 | locus YOR270C, strain vph1, stronger effect = lower value 0.541 | locus YPL051W, strain arl3, stronger effect = lower value 0.905
inactive: locus YAL030W, strain snc1, stronger effect = lower value 0.989 | locus YBL061C, strain skt5, stronger effect = lower value 0.968 | locus YBR009C, strain hhf1, stronger effect = lower value 0.964 | locus YBR023C, strain chs3, stronger effect = lower value 0.969 | locus YBR171W, strain sec66, stronger effect = lower value 0.954 | locus YCL011C, strain gbp2, stronger effect = lower value 0.971 | locus YCL016C, strain dcc1, stronger effect = lower value 0.95 | locus YCL061C, strain MRC1, stronger effect = lower value 0.993 | locus YCL069W, strain vba3, stronger effect = lower value 0.977 | locus YCR088W, strain abp1, stronger effect = lower value 0.992 | locus YDL005C, strain med2, stronger effect = lower value 0.984 | locus YDL040C, strain nat1, stronger effect = lower value 0.984 | locus YDR001C, strain nth1, stronger effect = lower value 0.983 | locus YDR137W, strain rgp1, stronger effect = lower value 1 | locus YDR159W, strain sac3, stronger effect = lower value 0.996 | locus YDR297W, strain sur2, stronger effect = lower value 0.972 | locus YDR334W, strain swr1, stronger effect = lower value 0.968 | locus YDR335W, strain msn5, stronger effect = lower value 0.948 | locus YEL003W, strain gim4, stronger effect = lower value 0.933 | locus YEL037C, strain rad23, stronger effect = lower value 0.971 | locus YEL061C, strain CIN8 (second series), stronger effect = lower value 0.976 | locus YER015W, strain faa2, stronger effect = lower value 0.977 | locus YER016W, strain bim1, stronger effect = lower value 0.981 | locus YER111C, strain swi4, stronger effect = lower value 0.947 | locus YGL167C, strain pmr1, stronger effect = lower value 0.94 | locus YGL173C, strain kem1, stronger effect = lower value 0.927 | locus YGL227W, strain vid30, stronger effect = lower value 0.999 | locus YGL240W, strain doc1, stronger effect = lower value 0.966 | locus YGL253W, strain hxk2, stronger effect = lower value 0.946 | locus YHR027C, strain rpn1, stronger effect = lower value 0.974 | [1] 1.04 | [2] 1.04 | locus YJL092W, strain hpr5, stronger effect = lower value 0.984 | locus YJL095W, strain BCK1 (second series), stronger effect = lower value 0.968 | [3] 0.982 | locus YJL115W, strain asf1, stronger effect = lower value 0.973 | locus YJL154C, strain vps35, stronger effect = lower value 0.993 | locus YJL164C, strain tpk1, stronger effect = lower value 0.932 | locus YJL166W, strain qcr8, stronger effect = lower value 0.949 | locus YJL187C, strain SWE1, stronger effect = lower value 0.967 | [4] 0.972 | locus YKR026C, strain gcn3, stronger effect = lower value 0.988 | locus YKR091W, strain srl3, stronger effect = lower value 0.99 | locus YLL001W, strain dnm1, stronger effect = lower value 0.975 | locus YLL026W, stronger effect = lower value 0.987 | locus YLL041C, strain sdh2, stronger effect = lower value 0.984 | locus YLR027C, strain aat2, stronger effect = lower value 0.975 | [5] 1.01 | locus YLR221C, strain rsa3, stronger effect = lower value 0.976 | locus YLR258W, strain gsy2, stronger effect = lower value 0.987 | locus YLR342W, strain FKS1, stronger effect = lower value 0.981 | locus YLR357W, strain rsc2, stronger effect = lower value 1.12 | locus YLR370C, strain arc18, stronger effect = lower value 0.95 | locus YLR384C, strain iki3, stronger effect = lower value 0.943 | locus YML120C, strain ndi1, stronger effect = lower value 0.961 | locus YMR058W, strain fet3, stronger effect = lower value 0.943 | locus YMR125W, strain sto1, stronger effect = lower value 0.981 | locus YMR129W, stronger effect = lower value 0.986 | locus YMR205C, strain PFK2, stronger effect = lower value 0.894 | locus YMR231W, strain pep5, stronger effect = lower value 0.973 | [6] 0.977 | locus YNL209W, strain ssb2, stronger effect = lower value 0.962 | locus YNL322C, strain KRE1 (second series), stronger effect = lower value 1.02 | locus YNR049C, strain mso1, stronger effect = lower value 0.986 | locus YOR080W, strain dia2, stronger effect = lower value 0.998 | locus YOR083W, strain WHI5, stronger effect = lower value 0.948 | locus YOR106W, strain vam3, stronger effect = lower value 0.905 | [7] 1.04 | locus YOR265W, strain rbl2, stronger effect = lower value 0.969 | locus YOR290C, strain snf2, stronger effect = lower value 0.894 | locus YPL078C, strain atp4, stronger effect = lower value 0.915 | locus YPL106C, strain sse1, stronger effect = lower value 1.1 | locus YPL240C, strain hsp82, stronger effect = lower value 0.985 | [8] 1.1

— PubChem BioAssay AID1159580 (chemical genetic matrix, 2015)
